Caspase-7 inhib: qHTS Assay for Allosteric/Competitive Inhibitors of Caspase-7 | 75,000 compounds, 0.02% hits | Potency, µM (doses to about 57.5 µM), for the others: at the highest dose activity change, negative = inhibition, actives largely listed as inhibitors | P55210 | recombinant caspase-7, Ac-DEVD-AFC fluorescence rate; active means well fitted inhibition curve with a large enough effect in the main read-out, with a control signal flat, not every such curve was filed as active; inconclusive means small, poorly fitted or top-dose-only effect, or a change in a side signal; further: % of control where 0% means no effect
GBA activity: Glucocerebrosidase. purified enzyme, resorufin glucoside fluorescence (screen aimed at inhibitors), 20 min. Potency, µM. Lysosomal acid glucosylceramidase (Homo sapiens), P04062. 48,000 compounds, 1.1% hits. AID 360, 2006; in the data active means potency below about 15 µM; inconclusive means mostly about 16 µM to 33 µM;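 further: the screen sought inhibitors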
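Compounds titrated against 0.2 nM normal enzyme, 30 uM resorufin beta-D-glucopyranoside substrate, citrate/phosphate buffer with taurocholate and tween-20, pH 5.9. Reaction ran 20 min at room temperature; fluorescence (Ex 548/Em 600) gave AC50.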
USP2a inh: qHTS Assay for Inhibitors of Ubiquitin-specific Protease USP2a; Ubiquitin carboxyl-terminal hydrolase 2 (Homo sapiens), O75604; USP2a enzymatic assay, qHTS inhibition; Potency, µM (highest dose often 38.3 µM), for the others: top-dose activity change, negative = inhibition, usual class: inhibitors; 60,000 compounds, 0.1% hits; further: nearly all actives have a fitted effect of over 60% in size
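USP2 core (20 nM final) was preincubated with compound for 30 min at RT in 20 mM Tris-HCl pH 8.0, 2 mM CaCl2, 2 mM beta-mercaptoethanol; Ub-PLA2 (20 nM) plus NBD C6-HPC (20 uM) then added, fluorescence read after 2.5 h.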
Caspase-1 inhib: qHTS Assay for Allosteric/Competitive Inhibitors of Caspase-1. Caspase-1 enzyme, Ac-WEHD-AFC fluorogenic rate. 75,000 compounds, 0.03% hits. P29466. Potency, µM (top dose mostly 57.5 µM), without a hit: top-dose activity change, negative = inhibition, hits mostly inhibitors;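 further: plate controls were vehicle for no effect and no substrate for full effect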
The depositor's hits bear a star; ? = inconclusive; nt = no result shown; [ ] = dose if it differs, or a comment. Many of the other results were omitted from the sample, so hits are more common in it than they were. Unless noted, the call rests on the fitted dose curve; in most records, active means well fitted curve in the direction sought with a large enough effect; inconclusive means small, poorly fitted or top-dose-only effect, or another doubt; inactive means no such curve, though single readings can be large; an effect the other way counts as inactive or inconclusive. Potency means the concentration at half of the fitted maximal effect.

SMILES | Caspase-7 inhib | GBA activity | USP2a inh | Caspase-1 inhib
O=C(O)[C@@H](O)[C@@H](O)[C@@H]1[O][Sb][O][C@@H]1CO | -1.8%[11.5 µM] | nt | nt | 2.3%[11.5 µM]
CO[C@@H]1CC=C2CCN3CCC4=C(CC(=O)OC4)[C@]23C1 | 0.7% | nt | -5.0% | 1.7%
CC(=O)[O-].CC(=O)[O-].CC(=O)[O-].[Cr+3] | -0.8% | nt | nt | -5.7%
COc1cc2c(cc1O)C[C@@H]1c3c(cc(O)c(OC)c3-2)CCN1C | 1.8%[11.5 µM] | nt | nt | -3.6%[11.5 µM]
Cn1ncnc2c(=O)n(C)c(=O)nc1-2 | ? | >76.9 | -29.4% | 12.6µM*
CCC(C)NC(=O)c1c(N)n(Cc2ccc3c(c2)OCO3)c2nc3ccccc3nc12 (stereo not drawn) | ? | 15.1* | 34.0% | nt
c1ccc(C[N+]23CN4CN(CN(C4)C2)C3)cc1 | 0.2%[11.5 µM] | nt | nt | -0.7%[11.5 µM]
CC(=O)Nc1nnc(SCC(=O)NCCOc2ccccc2)s1 | 1.6% | nt | 7.94µM* | 0.4%
C[C@@H]1[C@H]2C=C[C@@H]1[C@@H](c1c3ccc(=O)c(O)c-3oc3c(O)c(O)ccc13)[C@@H]2C(=O)O | -12.1%[11.5 µM] | nt | nt | -5.3%[11.5 µM]
Cc1cc(N2CCOCC2)nc2ccc(NC(=O)CCC(=O)N3CCC4(CC3)OCCO4)cc12 | -1.3% | 4.68* | 6.1% | -0.4%
CC(=O)O.CC(=O)O.[Cd] | 3.8% | nt | 2.51µM* | -5.5%
C[C@H](N)c1cccc(Cl)c1Cl | -0.5% | nt | 0.6% | 3.4%
O=S(=O)(c1ccccc1)N1CN2CCN(C2)C1 | 6.7% | 13.7* | -9.7% | -0.6%
O=C(O)[C@H]1[C@H](C(=O)O)[C@H]2CC[C@@H]1O2 | 1.1% | nt | -5.1% | 1.6%
O=C1NC(=O)C(=O)C(=O)N1 | 0.1% | nt | 10µM* | 2.0%
COc1cc2c(cc1O)-c1c(O)c(OC)cc3c1[C@H](C2)N(C)CC3 | -26.9% | nt | nt | 31.6µM*

Screening data deposited in PubChem by National Center for Advancing Translational Sciences (NCATS).
